NPR1 antag – Natriuretic polypeptide receptor (hNpr1) antagonism - Primary qHTS; Atrial natriuretic peptide receptor 1 (Homo sapiens), P16066; HEK293 hNpr1 GloSensor cGMP, ANP-stimulated luminescence; Potency, µM (series often up to 46.3 µM), without a hit: at the top dose activity change, negative = inhibition, usual class: inhibitors; hit rate 1.6% among 76,000; calls by dose curve; further: on the % scale 0 is the no-effect control and ±100 the full control effect; nearly all actives have a fitted effect of over 60% in size
Target sequence (P16066 whole entry, looked up): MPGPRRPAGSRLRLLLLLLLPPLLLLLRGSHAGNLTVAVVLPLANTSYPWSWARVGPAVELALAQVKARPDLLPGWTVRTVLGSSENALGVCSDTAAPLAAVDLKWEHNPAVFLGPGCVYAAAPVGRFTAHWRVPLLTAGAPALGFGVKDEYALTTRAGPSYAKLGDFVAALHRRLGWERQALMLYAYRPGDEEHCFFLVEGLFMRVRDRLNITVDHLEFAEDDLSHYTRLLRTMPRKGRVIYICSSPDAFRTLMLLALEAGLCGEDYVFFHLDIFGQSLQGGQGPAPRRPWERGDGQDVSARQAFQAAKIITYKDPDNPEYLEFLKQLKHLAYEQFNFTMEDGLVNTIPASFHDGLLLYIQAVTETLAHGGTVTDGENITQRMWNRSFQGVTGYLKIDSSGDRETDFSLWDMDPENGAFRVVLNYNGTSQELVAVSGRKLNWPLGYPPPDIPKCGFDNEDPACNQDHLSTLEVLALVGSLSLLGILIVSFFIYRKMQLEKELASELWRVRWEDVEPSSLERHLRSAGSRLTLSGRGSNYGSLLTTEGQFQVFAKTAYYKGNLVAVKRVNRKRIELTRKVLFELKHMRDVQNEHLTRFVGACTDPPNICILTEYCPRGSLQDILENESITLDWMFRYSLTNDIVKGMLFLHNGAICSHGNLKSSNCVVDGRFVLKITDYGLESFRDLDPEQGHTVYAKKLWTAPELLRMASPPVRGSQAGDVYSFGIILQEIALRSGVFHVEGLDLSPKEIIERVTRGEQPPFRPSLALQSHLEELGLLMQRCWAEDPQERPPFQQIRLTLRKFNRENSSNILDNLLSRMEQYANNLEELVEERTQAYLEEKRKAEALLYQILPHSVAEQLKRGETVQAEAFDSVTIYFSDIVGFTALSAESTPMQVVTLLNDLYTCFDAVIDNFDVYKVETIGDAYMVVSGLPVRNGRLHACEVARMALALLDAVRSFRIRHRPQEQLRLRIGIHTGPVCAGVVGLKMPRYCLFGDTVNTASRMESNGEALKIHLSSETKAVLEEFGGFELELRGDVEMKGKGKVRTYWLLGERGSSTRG
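Compound pre-incubated 30 min at room temperature on GloSensor-loaded HEK293 cells stably carrying hNpr1 and the pGS-40F cGMP biosensor. Stimulation uses hNppA at 0.1 nM final; luminescence is taken at baseline and 20 min post-agonist.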
NIH3T3 tox – Cytotoxic Profiling in NIH 3T3 Cell Line of Diverse Libraries Using Quantitative High-Throughput Screening. NIH 3T3 viability, CellTiter-Glo ATP luminescence, 48-72 h. Potency, µM (titrated, usually from 96.7 µM), without a hit: at the highest dose activity change, negative = cytotoxicity, most hits filed as inhibitors. hit rate 4.3% among 94,000; further: on the % scale 0 is the no-effect control and ±100 the full control effect; nearly all actives have a fitted effect of over 55% in size
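Cells were seeded at 400 per well, treated with pin-transferred compound, and kept 48 or 72 hr at 37 °C before CellTiter-Glo addition and luminescence imaging of cellular ATP.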
HEK cytotox – Cytotoxic Profiling in HEK 293 Cell Line of Diverse Libraries Using Quantitative High-Throughput Screening; HEK 293 viability, ATP luminescence (CellTiter-Glo), 48-72 h; Potency, µM (top dose mostly 115 µM), for inactives: at the top dose activity change, negative = cytotoxicity, usual class: inhibitors; hit rate 6.6% among 94,000; further: on the % scale 0 is the no-effect control and ±100 the full control effect; nearly all actives have a fitted effect of over 60% in size
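250 HEK 293 cells/well; compound by pintool; incubated 48 or 72 hr at 37 degree Celsius; CellTiter-Glo added, 10 min RT, luminescence imaged.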
FLuc inh-1 – Firefly luciferase inhibition profiling of diverse chemical library using quantitative high-throughput screening; Luciferin 4-monooxygenase (Photinus pyralis), P08659; purified P. pyralis luciferase, luminescence, biochemical; Potency, µM (top dose mostly 115 µM), actives largely listed as inhibitors; hit rate 2.5% among 76,000; further: on the % scale 0 is the no-effect control and ±100 the full control effect; nearly all actives have a fitted effect of over 65% in size
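Luminescence read by CCD imaging after purified firefly luciferase (10nM final) was added to substrate buffer holding 10uM D-luciferin and 10uM ATP, pH 7.5, pre-dosed with compound.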
FLuc SDR -ATP – Firefly luciferase (FLuc-C-HiBiT) SDR gain of signal screen - without ATP; shares compounds with FLuc inh-1; Purified FLuc-C-HiBiT, Nano-Glo HiBiT luminescence, no ATP; Potency, µM (titrated, usually from 32.7 µM), for the others: top-dose activation (signal gain), most hits filed as activators; hit rate 7.8% among 1,300; further: nearly all actives have a fitted effect of over 55% in size
FLuc SDR ATP – Firefly luciferase (FLuc-C-HiBiT) SDR gain of signal screen - plus ATP | AID 1963319, 2024 | shares compounds with FLuc inh-1 | purified FLuc-C-HiBiT + ATP, HiBiT complementation luminescence | Potency, µM (top dose mostly 32.7 µM), inactives show at the highest dose activation (gain of signal), usual class: activators | hit rate 8.7% among 1,300;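 further: signal reports ligand binding via conformational change of the enzyme rather than luciferase catalysis; % of control where 0% means no effect; nearly all actives have a fitted effect of over 55% in size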
FLuc inh-2 – Firefly luciferase (FLuc-C-HiBiT) enzymatic inhibition screen - Functional assay; shares compounds with FLuc inh-1; purified FLuc-C-HiBiT enzyme, luciferin luminescence; Potency, µM (doses to about 32.7 µM), inactives show at the highest dose activity change, negative = inhibition, actives largely listed as inhibitors; hit rate 42% among 1,300; AID 1963320, 2024; further: on the % scale 0 is the no-effect control and ±100 the full control effect; nearly all actives have a fitted effect of over 70% in size
Npr1 antag conf – Natriuretic polypeptide receptor (hNpr1) antagonism - Confirmation | Potency, µM (titrated, usually from 57.6 µM), without a hit: at the top dose activity change, negative = inhibition, usual class: inhibitors | hit rate 76% among 1,400 | shares compounds with NPR1 antag | HEK293 hNpr1 cGMP GloSensor luminescence, ANP-stimulated; calls by dose curve; further: nearly all actives have a fitted effect of over 70% in size
Npr2 selectivity – Natriuretic polypeptide receptor (hNpr2) antagonism - Subtype selectivity assay; Potency, µM (top dose mostly 57.6 µM), inactives show top-dose activity change, negative = inhibition, usual class: inhibitors; hit rate 67% among 1,400; shares compounds with NPR1 antag; HEK293 hNpr2 GloSensor cGMP luminescence, CNP-stimulated; AID 1347046, 2019; calls by dose curve; further: nearly all actives have a fitted effect of over 70% in size
FLuc inh counter – Natriuretic polypeptide receptor (hNpr1) antagonism - Confirmation firefly luciferase (FLuc) inhibition counterscreen | shares compounds with NPR1 antag | purified FLuc enzyme, luminescence, Km substrate | Potency, µM (top dose mostly 57.6 µM), inactives show at the highest dose activity change, negative = inhibition, most hits filed as inhibitors | hit rate 0.7% among 1,400; further: 0% is about no effect
GloSensor ctrl – Natriuretic polypeptide receptor (hNpr1) antagonism - Counterscreen GloSensor control cell line; shares compounds with NPR1 antag; HEK293 GloSensor cGMP, SNP-stimulated, luminescence; Potency, µM (top dose mostly 57.6 µM), inactives show top-dose activity change, negative = inhibition, actives largely listed as inhibitors; hit rate 69% among 1,400; AID 1347051, 2019; calls by dose curve; further: on the % scale 0 is the no-effect control and ±100 the full control effect; nearly all actives have a fitted effect of over 70% in size
Starred values were filed as active, the others as inactive; [ ] = remark or other dose. Shown are actives, neighbours in structure and some others; about 11% of the full set was active somewhere. Unless noted, the call rests on the fitted dose curve; in most records, active means well fitted curve in the direction sought with a large enough effect; inconclusive means small, poorly fitted or top-dose-only effect, or another doubt; inactive means no such curve, though single readings can be large; an effect the other way counts as inactive or inconclusive. Potency means the concentration at half of the fitted maximal effect.

COc1cc2c(cc1Oc1cccc(N(C)C)c1)NC(=O)C21CCN(Cc2cccc(O)c2)CC1 was read as NPR1 antag 11µM*, NIH3T3 tox inconclusive, HEK cytotox 25µM*, FLuc inh-1 inactive, Npr1 antag conf 19µM*, Npr2 selectivity 22µM*, FLuc inh counter -3% and GloSensor ctrl 17µM*.
COCCNC(=O)[C@H]1CN2CCC1C[C@@H]2Cn1cc(-c2ccc(-c3ccccc3)cc2)nn1 (some centres undefined) was read as NPR1 antag 9%, NIH3T3 tox -15%, HEK cytotox -5% and FLuc inh-1 inactive.
O=C(Nc1ccc2c(c1)OCCO2)c1cccn(Cc2ccccc2)c1=O was read as FLuc SDR -ATP 16%, FLuc SDR ATP 11% and FLuc inh-2 inconclusive.
Screening COc1ccc2c(c1)C1(CCN(C(=O)Nc3cccc(C)c3)C1)C(=O)N2C (centres undefined) returned NPR1 antag -8%, NIH3T3 tox -7%, HEK cytotox -16% and FLuc inh-1 inactive.
Screening CCCN1CCNc2cc(Nc3ccccc3)ncc2C1 returned NPR1 antag -1%[70.6 µM], NIH3T3 tox inconclusive, HEK cytotox 89µM*, FLuc inh-1 6.3µM*, FLuc SDR -ATP 27%[65.7 µM], FLuc SDR ATP 19%[65.7 µM] and FLuc inh-2 inconclusive.
For C#CCN(C)C[C@H]1CN2CC[C@H]1C[C@@H]2CNC(=O)Nc1ccc(C(C)=O)cc1 the results were NPR1 antag -2%[70.6 µM], NIH3T3 tox -17%[174 µM], HEK cytotox -9%[172 µM] and FLuc inh-1 inactive.
COc1ccc(-c2cc3c(cn2)CN(C)CCN3)cn1 was read as NPR1 antag -21%[70.6 µM], NIH3T3 tox inconclusive, HEK cytotox -24%[230 µM], FLuc inh-1 6.3µM*, FLuc SDR -ATP 20%[65.7 µM], FLuc SDR ATP 15%[65.7 µM] and FLuc inh-2 inconclusive.
Screening COC(=O)N1CCC2(CC1)C(=O)NN=C2c1cccnc1 returned NPR1 antag 0%[70.6 µM], NIH3T3 tox -16%[138 µM], HEK cytotox inconclusive and FLuc inh-1 inactive.
`CCn1cc(-c2cc3c(cn2)CN(C)CCN3)cn1` gave FLuc SDR -ATP 16%[65.7 µM], FLuc SDR ATP 9%[65.7 µM] and FLuc inh-2 inconclusive.
`O=C(Cc1ccc(Cl)cc1)N1Cc2ccccc2CC2(CCCN2CC2CCNC2)C1` (centres undefined) gave NIH3T3 tox 16µM*, HEK cytotox 28µM*, Npr1 antag conf 22µM*, Npr2 selectivity 6.1µM*, FLuc inh counter 1% and GloSensor ctrl -1%.
COc1ccc2c(c1)C1(CCN(C(=O)Nc3ccc4c(c3)OCCO4)C1)C(=O)N2C (centres undefined) was read as NPR1 antag -15%, NIH3T3 tox -4%, HEK cytotox -29%, FLuc inh-1 10µM*, FLuc SDR -ATP 22%, FLuc SDR ATP 15% and FLuc inh-2 inconclusive.
`CC(=O)N1CC2(CCN(Cc3ccccn3)C2)Cc2ccccc21` (centres undefined) gave NIH3T3 tox inactive and HEK cytotox -1%.
For COc1cc2c(cc1Oc1cccc(N(C)C)c1)NC(=O)C21CCN(Cc2ccccc2)CC1 the results were NPR1 antag 11µM*, NIH3T3 tox 25µM*, HEK cytotox 28µM*, FLuc inh-1 inactive, Npr1 antag conf 17µM*, Npr2 selectivity 19µM*, FLuc inh counter -2% and GloSensor ctrl 9.7µM*.
For CC[C@H]1CN2CC[C@H]1C[C@@H]2CNC(=O)c1ccccc1 the results were NPR1 antag 2%[70.6 µM], NIH3T3 tox -7%[230 µM], HEK cytotox -6%[230 µM] and FLuc inh-1 inactive.
O=C(c1ccccc1)N1C[C@@H]2C[C@H](C1)c1c(-c3ccccc3F)ccc(=O)n1C2 was read as NPR1 antag -17%[70.6 µM], NIH3T3 tox 1%[174 µM], HEK cytotox -21%[172 µM] and FLuc inh-1 inactive.
Screening O=C(Cc1ccc(F)cc1)N1CCCN(CCn2nc3n(c2=O)CCCC3)CC1 returned NIH3T3 tox -19% and HEK cytotox inactive.
For O=S(=O)(NC[C@H]1C[C@@H]2CCN1C[C@@H]2CN1CCN(c2ccccn2)CC1)c1ccccc1 the results were NPR1 antag -9%, NIH3T3 tox -20%, HEK cytotox -16% and FLuc inh-1 inactive.
`CN1CCN(C(=O)COc2ccc(-c3nc4ccccc4s3)cc2)CC1` gave FLuc SDR -ATP 1.6µM*, FLuc SDR ATP inconclusive and FLuc inh-2 0.5µM*.

Source: PubChem BioAssay
